The values below come from PubChem BioAssay (EPA / NIEHS).

Common to all, as to conditions: mRNA level, 48 h; actives raise or lower the signal
Read-out in assay [1]: MYC, MYC (gene 4609)
In words: LTEA_HepaRG_MYC: Life Technologies and Expression Analysis (LTEA) Assay for MYC using HepaRG (AID 2283518). In short, it runs like this: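 Differentiated human HepaRG cells, plated 48 h then switched to serum-free induction medium, were exposed in duplicate for 48 h to 8-point half-log series up to 100 uM in 0.5% DMSO. MYC mRNA measured by qRT-PCR, normalized to ACTB/GAPDH/POLR2A.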

Read-out in assay [2]: matrix metalloproteinase-3 (MMP3), MMP3 (gene 4314)
In words: LTEA_HepaRG_MMP3: Life Technologies and Expression Analysis (LTEA) Assay for matrix metalloproteinase-3 (MMP3) using HepaRG (AID 2283519). In short, it runs like this: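 Human liver HepaRG cultures received chemicals (top concentration 100 uM, 0.5% DMSO) for 48 h in duplicate. MMP3 mRNA induction or loss was then assessed via TaqMan qRT-PCR with housekeeping-gene normalisation.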

Read-out in assay [3]: Paternally Expressed 10 (PEG10), PEG10 (gene 23089)
Put plainly: LTEA_HepaRG_PEG10: Life Technologies and Expression Analysis (LTEA) Assay for Paternally Expressed 10 (PEG10) using HepaRG (AID 2283520).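 As to AC50: PEG10 transcript by qRT-PCR normalised to ACTB GAPDH and POLR2A.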 Put shortly: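 qRT-PCR read-out: PEG10 mRNA normalised to three housekeeping genes, fitted bidirectionally against 0.5% DMSO vehicle. HepaRG cells received test chemicals for 48 h in serum-free induction medium, 8 points, top 100 uM, half-log steps.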

Read-out in assay [4]: Nuclear factor NF-kappa-B p105 subunit (Homo sapiens) (UniProt P19838)
In words: LTEA_HepaRG_NFKB1: Life Technologies and Expression Analysis (LTEA) Assay for Nuclear Factor Kappa B Subunit 1 (NFKB1) using HepaRG (AID 2283521).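 As to outcome: TaqMan qRT-PCR transcript normalised to ACTB GAPDH and POLR2A housekeeping genes.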 In short, it runs like this: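 Differentiated human HepaRG cells in serum-free induction medium with 0.5% DMSO were exposed for 48 h to eight half-log concentrations, top 100 uM, in duplicate. NFKB1 mRNA measured by Fluidigm TaqMan qRT-PCR, normalised to ACTB, GAPDH and POLR2A; bidirectional fit versus DMSO.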

Read-out in assay [5]: Protein phosphatase 2A (PPP2R4), PTPA (gene 5524)
In words: LTEA_HepaRG_PPP2R4: Life Technologies and Expression Analysis (LTEA) Assay for Protein phosphatase 2A (PPP2R4) using HepaRG (AID 2283522). In short, it runs like this:
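HepaRG, 48 h exposure, 8-pt half-log series from 100 uM, 0.5% DMSO vehicle, duplicates. Readout: PPP2R4 mRNA, Fluidigm qRT-PCR, housekeeping-normalized. Bidirectional curve fit vs DMSO baseline.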

Read-out in assay [6]: Phosphatase and tensin (PTEN), PTEN (gene 5728)
Put plainly: LTEA_HepaRG_PTEN: Life Technologies and Expression Analysis (LTEA) Assay for Phosphatase and tensin (PTEN) using HepaRG (AID 2283523). In short, it runs like this:
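Expression of PTEN is quantified in the human liver line HepaRG following two days of dosing (top concentration 100 uM, half-log dilutions, 0.5% DMSO). Values derive from bidirectional curve fitting relative to DMSO controls.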

Read-out in assay [7]: solute carrier (SLC22A1), SLC22A1 (gene 6580)
Put plainly: LTEA_HepaRG_SLC22A1: Life Technologies and Expression Analysis (LTEA) Assay for solute carrier (SLC22A1) using HepaRG (AID 2283524). In short, it runs like this: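 Transcript induction or suppression of SLC22A1 in human HepaRG cultures is scored after 48 h chemical treatment, with DMSO (0.5%) as baseline for bidirectional fitting. Concentrations span eight half-log points topping at 100 uM.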

Read-out in assay [8]: Nuclear factor erythroid 2-related factor 2 (Homo sapiens) (UniProt Q16236)
In words: LTEA_HepaRG_NFE2L2: Life Technologies and Expression Analysis (LTEA) Assay for Nuclear factor erythroid 2-related factor 2 (NFE2L2) Transcription Factor using HepaRG (AID 2283527).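 Also: TaqMan qRT-PCR transcript level normalised to ACTB GAPDH and POLR2A housekeeping genes.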 Put shortly:
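Human liver HepaRG line treated in duplicate for 48 h with an eight-point series topping at 100 uM. Gene expression of NFE2L2 by qRT-PCR, bidirectionally fitted against the vehicle control.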

Read-out in assay [9]: succinate dehydrogenase complex iron sulfur subunit B (SDHB), SDHB (gene 6390)
Put plainly: LTEA_HepaRG_SDHB: Life Technologies and Expression Analysis (LTEA) Assay for succinate dehydrogenase complex iron sulfur subunit B (SDHB) using HepaRG (AID 2283528). In short, it runs like this: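 HepaRG cells (~100,000/well, plated 48 h) exposed in duplicate for 48 h in serum-free induction medium to 8-point half-log series from 100 uM in 0.5% DMSO; mRNA by qRT-PCR normalised to ACTB, GAPDH, POLR2A; bidirectional fit versus DMSO.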

Read-out in assay [10]: Signal transducer and activator of transcription 3 (Homo sapiens) (UniProt P40763)
In words: LTEA_HepaRG_STAT3: Life Technologies and Expression Analysis (LTEA) Assay for Signal transducer and activator of transcription (STAT3) using HepaRG (AID 2283529). In short, it runs like this:
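In this transcriptional endpoint, HepaRG cultures receive test chemicals at up to 100 uM for 48 h, tested in duplicate. STAT3 mRNA is normalized to ACTB, GAPDH and POLR2A.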

Read-out in assay [11]: solute carrier (SLCO1B1), SLCO1B1 (gene 10599)
In words: LTEA_HepaRG_SLCO1B1: Life Technologies and Expression Analysis (LTEA) Assay for solute carrier (SLCO1B1) using HepaRG (AID 2283530). In short, it runs like this:
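Differentiated human HepaRG cells, plated 48 h, switched to serum-free induction medium and exposed in duplicate for 48 h to 8 half-log concentrations (top 100 uM) in 0.5% DMSO. SLCO1B1 mRNA by TaqMan qRT-PCR, normalized to ACTB/GAPDH/POLR2A.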

Read-out in assay [12]: sulfotransferase 2A1 (SULT2A1), SULT2A1 (gene 6822)
In words: LTEA_HepaRG_SULT2A1: Life Technologies and Expression Analysis (LTEA) Assay for sulfotransferase 2A1 (SULT2A1) using HepaRG (AID 2283531). In short, it runs like this:
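Differentiated human HepaRG cells in serum-free induction medium were exposed for 48 h to eight half-log concentrations (top 100 uM, 0.5% DMSO). SULT2A1 mRNA was measured by qRT-PCR, normalized to ACTB, GAPDH and POLR2A, and fitted bidirectionally against DMSO.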

Read-out in assay [13]: Transforming Growth Factor (TGFA), TGFA (gene 7039)
In words: LTEA_HepaRG_TGFA: Life Technologies and Expression Analysis (LTEA) Assay for Transforming Growth Factor (TGFA) using HepaRG (AID 2283532). Put shortly:
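Gene expression of TGFA was quantified by qRT-PCR after human HepaRG cells were treated for 48 h with test chemicals (eight concentrations, highest 100 uM, 0.5% DMSO). Activity in either direction was fitted relative to DMSO.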

Read-out in assay [14]: Transforming Growth Factor (TGFB1), TGFB1 (gene 7040)
Put plainly: LTEA_HepaRG_TGFB1: Life Technologies and Expression Analysis (LTEA) Assay for Transforming Growth Factor (TGFB1) Transporter using HepaRG (AID 2283533). Put shortly:
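Differentiated human HepaRG cells in serum-free induction medium were exposed in duplicate for 48 h to eight concentrations (top 100 uM, half-log steps, 0.5% DMSO). TGFB1 mRNA was quantified by qRT-PCR, normalized to ACTB, GAPDH, POLR2A, and fitted bidirectionally against DMSO.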

Read-out in assay [15]: TIMP1, TIMP1 (gene 7076)
Put plainly: LTEA_HepaRG_TIMP1: Life Technologies and Expression Analysis (LTEA) Assay for TIMP1 using HepaRG (AID 2283534).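 Also: TaqMan qRT-PCR signal normalized to ACTB GAPDH and POLR2A housekeeping genes.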 In short, it runs like this:
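Differentiated human HepaRG cells in serum-free induction medium were exposed 48 h to chemicals (8 half-log concentrations, top 100 uM, 0.5% DMSO). TIMP1 mRNA was quantified by TaqMan qRT-PCR, normalized to ACTB/GAPDH/POLR2A; bidirectional fit versus DMSO.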

Read-out in assay [16]: Tumor necrosis factor receptor 1 (TNFRSF1A), TNFRSF1A (gene 7132)
Put plainly: LTEA_HepaRG_TNFRSF1A: Life Technologies and Expression Analysis (LTEA) Assay for Tumor necrosis factor receptor 1 (TNFRSF1A) using HepaRG (AID 2283535). In short, it runs like this:
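Differentiated human HepaRG cells were exposed in duplicate for 48 h in serum-free induction medium to eight concentrations (top 100 uM, half-log steps, 0.5% DMSO). TNFRSF1A mRNA was quantified by qRT-PCR, normalized to ACTB, GAPDH and POLR2A, then fitted bidirectionally against DMSO.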

Read-out in assay [17]: Thyroid Hormone Responsive (THRSP), THRSP (gene 7069)
In words: LTEA_HepaRG_THRSP: Life Technologies and Expression Analysis (LTEA) Assay for Thyroid Hormone Responsive (THRSP) using HepaRG (AID 2283536). In short, it runs like this: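 Cell model: human HepaRG, approx. 100,000 cells/well, 0.5% DMSO vehicle. Exposure lasts 48 h; phenobarbital 1 mM serves as induction positive control. Gene expression is measured by qRT-PCR against three endogenous control genes.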

Read-out in assay [18]: NAD(P)H dehydrogenase [quinone] 1 (NQO1), NQO1 (gene 1728)
In words: LTEA_HepaRG_NQO1: Life Technologies and Expression Analysis (LTEA) Assay for NAD(P)H dehydrogenase [quinone] 1 (NQO1) using HepaRG (AID 2283526). In short, it runs like this:
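qRT-PCR read-out (Fluidigm TaqMan), normalized to three housekeeping genes, after 48 h chemical exposure of HepaRG cells. Concentrations: eight points, top 100 uM, half-log steps, 0.5% DMSO vehicle. Gain or loss of signal fitted relative to DMSO.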

Read-out in assay [19]: Pyruvate Dehydrogenase Kinase 4 (PDK4), PDK4 (gene 5166)
Put plainly: LTEA_HepaRG_PDK4: Life Technologies and Expression Analysis (LTEA) Assay for Pyruvate Dehydrogenase Kinase 4 (PDK4) using HepaRG (AID 2283525). Put shortly:
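Eight-point, half-log concentration series (max 100 uM, 0.5% DMSO) applied to differentiated HepaRG cells for 48 h in duplicate. Endpoint: PDK4 mRNA induction or repression by qRT-PCR against DMSO baseline.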

Active and inactive are the calls of the source. The calls were made as follows: active = hit-call score of the fitted dose curve at least 0.9, where 1 is the maximum; inactive = score below 0.9.

Sequence of Signal transducer and activator of transcription 3 (Homo sapiens) (P40763 whole entry, looked up): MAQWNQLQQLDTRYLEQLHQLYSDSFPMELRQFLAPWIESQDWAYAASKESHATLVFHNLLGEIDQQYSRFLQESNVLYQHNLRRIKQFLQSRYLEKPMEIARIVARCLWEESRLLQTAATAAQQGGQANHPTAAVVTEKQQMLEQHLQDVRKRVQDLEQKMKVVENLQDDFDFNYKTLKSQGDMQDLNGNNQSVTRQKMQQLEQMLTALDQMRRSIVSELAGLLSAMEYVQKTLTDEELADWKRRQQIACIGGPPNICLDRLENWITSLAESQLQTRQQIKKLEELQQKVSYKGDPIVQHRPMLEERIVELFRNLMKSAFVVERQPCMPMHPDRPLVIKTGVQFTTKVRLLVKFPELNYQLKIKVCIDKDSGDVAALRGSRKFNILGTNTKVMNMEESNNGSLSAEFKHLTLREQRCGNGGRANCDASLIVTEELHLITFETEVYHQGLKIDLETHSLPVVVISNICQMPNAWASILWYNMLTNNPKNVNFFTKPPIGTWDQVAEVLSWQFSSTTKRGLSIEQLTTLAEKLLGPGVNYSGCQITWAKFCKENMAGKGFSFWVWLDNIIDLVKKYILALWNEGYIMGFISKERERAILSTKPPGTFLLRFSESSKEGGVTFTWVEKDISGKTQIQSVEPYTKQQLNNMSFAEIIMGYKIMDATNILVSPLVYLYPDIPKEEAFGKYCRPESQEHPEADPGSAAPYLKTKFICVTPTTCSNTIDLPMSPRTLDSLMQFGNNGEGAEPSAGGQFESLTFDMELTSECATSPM
Sequence of Nuclear factor NF-kappa-B p105 subunit (Homo sapiens) (P19838 whole entry, looked up): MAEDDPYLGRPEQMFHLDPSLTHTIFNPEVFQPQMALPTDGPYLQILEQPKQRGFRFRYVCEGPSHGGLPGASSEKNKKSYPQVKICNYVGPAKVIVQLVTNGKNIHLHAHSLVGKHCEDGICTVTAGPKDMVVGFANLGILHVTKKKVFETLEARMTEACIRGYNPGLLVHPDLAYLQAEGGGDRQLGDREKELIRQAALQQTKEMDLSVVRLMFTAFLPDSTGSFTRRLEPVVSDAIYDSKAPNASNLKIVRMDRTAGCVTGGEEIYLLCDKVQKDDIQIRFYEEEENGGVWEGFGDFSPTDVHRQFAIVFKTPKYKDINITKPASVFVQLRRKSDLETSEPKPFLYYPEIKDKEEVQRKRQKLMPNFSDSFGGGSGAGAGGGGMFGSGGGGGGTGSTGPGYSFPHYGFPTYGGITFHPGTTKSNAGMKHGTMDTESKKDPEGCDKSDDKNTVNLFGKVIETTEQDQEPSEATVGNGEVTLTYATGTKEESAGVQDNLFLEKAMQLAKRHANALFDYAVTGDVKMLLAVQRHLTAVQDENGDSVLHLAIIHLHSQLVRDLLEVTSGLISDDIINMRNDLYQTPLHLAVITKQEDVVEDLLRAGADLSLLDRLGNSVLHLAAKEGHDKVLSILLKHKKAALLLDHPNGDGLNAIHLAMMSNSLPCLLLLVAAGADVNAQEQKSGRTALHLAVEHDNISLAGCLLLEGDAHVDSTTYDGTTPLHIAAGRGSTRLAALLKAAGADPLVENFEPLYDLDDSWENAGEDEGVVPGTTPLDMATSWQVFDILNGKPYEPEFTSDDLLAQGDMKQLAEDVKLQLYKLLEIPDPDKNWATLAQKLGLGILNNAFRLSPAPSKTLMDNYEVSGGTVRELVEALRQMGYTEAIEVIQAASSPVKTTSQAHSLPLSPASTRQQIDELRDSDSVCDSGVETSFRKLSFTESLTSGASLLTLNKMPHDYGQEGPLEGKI
Sequence of Nuclear factor erythroid 2-related factor 2 (Homo sapiens) (Q16236 whole entry, looked up): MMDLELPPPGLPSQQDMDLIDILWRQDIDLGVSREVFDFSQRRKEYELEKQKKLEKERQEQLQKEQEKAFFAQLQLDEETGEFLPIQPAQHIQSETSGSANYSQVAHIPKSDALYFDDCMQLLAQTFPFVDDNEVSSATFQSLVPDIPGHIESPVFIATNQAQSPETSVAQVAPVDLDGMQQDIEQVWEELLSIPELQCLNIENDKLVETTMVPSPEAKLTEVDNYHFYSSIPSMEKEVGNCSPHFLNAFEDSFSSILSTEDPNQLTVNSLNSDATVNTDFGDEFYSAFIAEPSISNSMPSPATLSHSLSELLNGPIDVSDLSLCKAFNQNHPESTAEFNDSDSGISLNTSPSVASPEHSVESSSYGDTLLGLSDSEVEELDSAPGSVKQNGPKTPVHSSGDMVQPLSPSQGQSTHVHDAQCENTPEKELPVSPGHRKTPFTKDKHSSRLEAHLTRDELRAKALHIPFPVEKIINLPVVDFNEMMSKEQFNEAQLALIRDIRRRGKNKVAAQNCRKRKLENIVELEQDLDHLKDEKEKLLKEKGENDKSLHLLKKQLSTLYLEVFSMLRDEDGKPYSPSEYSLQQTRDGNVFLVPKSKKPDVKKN

`Cc1nccn1-c1ccc(Sc2cccc(C3(C(N)=O)CCOCC3)c2)cc1`: the AC50 in assay [1] was 9.67 µM (active); in assay [3] it was 2.9 µM (active); in [4], 3.18 µM (active); in assay [5], 27.7 µM (active); in assay [6], 28 µM (active); in [7] it was 11.2 µM (active). Also, the AC50 in assay [9] was 27.4 µM (active); in assay [10], 1.93 µM (active); in [11], 13.6 µM (active); in [12], 15 µM (active); in assay [13], 9.24 µM (active); in [14] it was 24.8 µM (active). Further, the AC50 in assay [16] is 7.54 µM (active); in [17], 10.8 µM (active). Moreover, the molecule was called inactive in [2], in [8] and in assay [15].

Take `CCCCOC(=O)c1ccccc1`: the molecule was called inactive in assay [1], in assay [2], in assay [3], in assay [4], in assay [5] and in assay [6]. Also, the result in [7], in assay [18], in assay [8], in [9], in assay [10] and in assay [11] was inactive. For the same molecule, the outcome in assay [12], in assay [13], in assay [14], in assay [15], in assay [16] and in [17] was inactive.

With `OCc1ccccc1`, the call in assay [1], in assay [2], in assay [3], in [4], in [5] and in [6] was inactive. In addition, the outcome in assay [7], in assay [19], in assay [18], in [8], in [9] and in [10] was inactive. For the same molecule, the call in assay [11], in assay [13], in [14], in [15], in assay [16] and in [17] was inactive.

Consider `OC(CCl)CCl`, for which the molecule was classed as inactive in assay [1], in assay [2], in [3], in assay [4], in assay [5] and in [6]. Further, the molecule was classed as inactive in assay [7], in assay [18], in [8], in assay [9], in assay [10] and in assay [11]. For the same molecule, the outcome in [13], in assay [14], in [15], in assay [16] and in assay [17] was inactive.

Take `O=C(O)[C@H](O)[C@@H](O)C(=O)O`: the molecule was classed as inactive in [1], in assay [2], in assay [3], in assay [4], in assay [5] and in assay [6]. Besides, the molecule was classed as inactive in assay [7], in assay [8], in [9], in [10], in assay [11] and in assay [12]. In addition, the molecule was classed as inactive in assay [13], in assay [14], in assay [15], in [16] and in assay [17].

As to `CCCC(CCC)C(=O)O`, the molecule was called inactive in assay [1], in assay [2], in [3], in assay [4], in assay [5] and in assay [6]. Also, the molecule was classed as inactive in assay [7], in assay [19], in assay [8], in [9], in assay [10] and in assay [11]. Also, the molecule was classed as inactive in [13], in [14], in assay [15], in [16] and in assay [17].

Take `CCCCCOC(C)=O`: the outcome in assay [1], in [2], in [3], in [4], in assay [5] and in [6] was inactive. In addition, the call in assay [7], in assay [8], in assay [9], in assay [10], in [11] and in assay [13] was inactive. Also, the molecule was classed as inactive in assay [14], in [15], in [16] and in [17].

Broadly, the AC50 is the midpoint of the concentration-response curve, whichever way the signal moves.
